Measurements taken from the antibiotic and cytotoxicity screens of Wong et al. (2023).
Out of some 39,000 compounds screened, about 3,300 (8.5%) were called active. This is one part of a sample in which actives are shown more often than they occur.

Test system: HepG2
Assay: cytotoxicity call (relative viability < 0.9)
Conditions: 10 µM

SMILES | cytotoxicity call
Cc1nn2cc(CN)nc2s1 | inactive
C[C@H]1CN([C@@H](C)CO)C(=O)c2c(c3ccccc3n2C)-c2ccccc2CO[C@@H]1CN(C)Cc1ccc2c(c1)OCCN2C | active
C[C@H](CO)N1C[C@H](C)[C@@H](CN(C)C(=O)C2CCC2)Oc2cc(C#Cc3ccncc3)ccc2S1(=O)=O | active
C[C@@H]1CN([C@@H](C)CO)C(=O)Cc2cc(NC(=O)C3CCCCC3)ccc2O[C@H]1CN(C)Cc1ccc(C(F)(F)F)cc1 | inactive
COc1ccc(S(=O)(=O)Nc2cccc3c2O[C@H](CN(C)S(=O)(=O)c2ccc(OC)cc2)[C@H](C)CN([C@H](C)CO)C3=O)cc1 | inactive
Cc1ccc(S(=O)(=O)N[C@@H]2CC[C@H](CC(=O)N3CCC(Cc4ccccc4)CC3)O[C@@H]2CO)cc1 | inactive
C[C@H]1CN([C@@H](C)CO)C(=O)c2cccc(NC(=O)c3ccncc3)c2O[C@H]1CN(C)Cc1ccncc1 | inactive
COc1ccccc1OCC(O)CN1CCN(CC(=O)Nc2c(C)cccc2C)CC1.Cl.Cl (centres undefined) | inactive
C[C@H](CO)N1C[C@H](C)[C@H](CN(C)S(=O)(=O)c2ccc(C#N)cc2)Oc2ncc(C#Cc3ccc(F)cc3)cc2C1=O | inactive
COc1ccccc1-c1cnc2c(c1)C(=O)N([C@@H](C)CO)C[C@@H](C)[C@@H](CN(C)C(=O)c1ccncc1)O2 | inactive
CC(=O)n1cc([C@H]2C=C(C(=O)N3CCN(C)CC3)O[C@@H](OCc3ccc(CO)cc3)C2)c2ccccc21 | inactive
CCC[C@@]1(CCc2ccccc2)CC(=O)[C@@H]([C@H](CC)c2cccc(NS(=O)(=O)c3ccc(C(F)(F)F)cn3)c2)C(=O)O1 | inactive
C[C@@H]1CN([C@H](C)CO)C(=O)Cc2cc(NC(=O)CCC(F)(F)F)ccc2O[C@@H]1CN(C)Cc1ccc(Cl)c(Cl)c1 | inactive
C[C@H]1[C@H]([Si](C)(C)F)[C@@H](CCO)O[C@]12C(=O)N(Cc1cccc(N3C(=O)COc4ccccc43)c1)c1ccccc12 | inactive
C[C@H]1CN([C@@H](C)CO)C(=O)c2cc(NC(=O)Nc3ccc4c(c3)OCO4)ccc2O[C@@H]1CN(C)Cc1ccc(-c2ccccc2)cc1 | active
C[C@@H]1CCCCO[C@@H](CN(C)C(=O)c2ccccc2)[C@H](C)CN([C@H](C)CO)C(=O)c2cc(NS(=O)(=O)c3ccc(Cl)cc3)ccc2O1 | inactive
NNC(=O)c1cccc([N+](=O)[O-])c1 | inactive
C[C@@H]1CCCCO[C@@H](CN(C)Cc2ccc3c(c2)OCO3)[C@H](C)CN([C@@H](C)CO)C(=O)c2cc(NC(=O)Nc3ccc(C(F)(F)F)cc3)ccc2O1 | active
O=C(NCCCN1CCOCC1)[C@H]1[C@H](CO)[C@H]2Cn3c(cccc3=O)[C@@H]1N2C(=O)NC1CCCC1 | inactive
C[C@H]1CN([C@@H](C)CO)C(=O)Cc2cc(NS(C)(=O)=O)ccc2O[C@H]1CN(C)Cc1ccc(C(=O)O)cc1 | inactive
C[C@@H]1CN([C@H](C)CO)C(=O)c2cc(NC(=O)Nc3cccc4ccccc34)ccc2O[C@H]1CN(C)Cc1ccc(Oc2ccccc2)cc1 | active
CCOC(=O)CC1(C)NNC(=S)NN1 | inactive

SMILES | cytotoxicity call
Cc1ccc(S(=O)(=O)Nc2ccc3c(c2)CC(=O)N([C@H](C)CO)C[C@@H](C)[C@@H](CN(C)Cc2ccc(Oc4ccccc4)cc2)O3)cc1 | active
Cc1noc(C)c1S(=O)(=O)N(C)C[C@@H]1Oc2ccc(NS(=O)(=O)c3ccccc3)cc2C(=O)N([C@@H](C)CO)C[C@@H]1C | inactive
C[C@@H]1CN([C@@H](C)CO)C(=O)Cc2cc(NC(=O)Nc3ccc(F)cc3)ccc2O[C@H]1CN(C)Cc1ccc(C(=O)Nc2ccccc2N)cc1 | inactive
CCC(NC(C)C)C(O)c1ccc(O)c(O)c1.CS(=O)(=O)O (centres undefined) | inactive
C[C@H]1CN([C@@H](C)CO)C(=O)Cc2cc(NS(=O)(=O)c3ccc(F)cc3)ccc2O[C@H]1CN(C)S(=O)(=O)c1ccccc1 | inactive
COCC(=O)N1[C@@H]2c3ccc(C4=CCCCC4)c(=O)n3C[C@@H]2[C@@H](CO)[C@@H]1C(=O)N1CCOCC1 | inactive
C[C@@H]1CN([C@H](C)CO)C(=O)c2cc(C3=CCCCC3)cnc2O[C@H]1CN(C)C(=O)CN1CCOCC1 | active
C[C@@H]1CN([C@@H](C)CO)C(=O)c2c(c3ccccc3n2C)-c2ccccc2CO[C@H]1CN(C)C(=O)Nc1cccc(Cl)c1Cl | inactive
Cc1ccc(S(=O)(=O)N(C)C[C@H]2Oc3ccc(N(C)C)cc3CC(=O)N([C@@H](C)CO)C[C@H]2C)cc1 | inactive
CCOc1ccc([C@@H](C)N)cc1OCC | inactive
OC[C@H]1O[C@H](n2cnc3cncnc32)[C@@H](O)[C@@H]1O | active
C[C@@H]1CN([C@H](C)CO)C(=O)c2cccc(NC(=O)c3ccncc3)c2O[C@H]1CN(C)S(=O)(=O)c1cn(C)cn1 | inactive
CN(C)C(=O)c1ccc(-c2cccc(-c3nc(C(=O)NC4CCCCC4)cc4c3[C@H](CCO)N([S@@](=O)C(C)(C)C)C4)c2)cc1 | inactive
C1CCC(C(C[C@H]2CCCCN2)C2CCCCC2)CC1 | active
C[C@@H]1CN([C@H](C)CO)C(=O)c2c(c3ccccc3n2C)-c2ccccc2CO[C@H]1CN(C)Cc1cccc(O)c1 | inactive
CC(=O)n1cc([C@@H]2C=C(C(=O)N3CCCCCCC3)O[C@H](OCc3ccc(CO)cc3)C2)c2ccccc21 | inactive
CO[C@H]1CN(C)C(=O)c2cc(NS(=O)(=O)c3cn(C)cn3)ccc2OC[C@H](C)N(CC2CC2)C[C@H]1C | inactive
C[C@@H]1CN([C@@H](C)CO)C(=O)c2cccc(NC(=O)Nc3ccc(C(F)(F)F)cc3)c2O[C@@H]1CN(C)S(=O)(=O)c1ccc(F)cc1 | inactive
COc1ccc(S(=O)(=O)Nc2ccc3c(c2)C(=O)N([C@H](C)CO)C[C@H](C)[C@@H](CN(C)Cc2ccc4c(c2)OCO4)OCCCC[C@@H](C)O3)cc1 | inactive
C[C@H](CO)N1C[C@H](C)[C@@H](CN(C)Cc2cccc3c2OCCCO3)OCc2cn(nn2)CCCC1=O | inactive
C/C=C/c1ccc2c(c1)O[C@@H](CN(C)Cc1ccc(C(=O)O)cc1)[C@H](C)CN([C@H](C)CO)S2(=O)=O | inactive
COc1cc(OC)c2c(c1Cl)OC1(C2=O)C(O)=CC(=O)CC1C (centres undefined) | inactive
